# ± gives the standard deviation.
# Test system: THP-1 macrophages infected with Mycobacterium tuberculosis H37Rv
# Assay: intracellular M.tb growth inhibition relative to DMSO (0) and 4 uM bedaquiline (100); higher = stronger inhibition of intracellular bacterial growth
# Conditions: 10 µM; 4 days
# Procedure: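 OICR kinase inhibitor library screened in duplicate at 10 uM against THP-1 macrophages (PMA-differentiated) infected with M. tuberculosis H37Rv-pTEC27 (tdTomato RFP), 4 days at 37 C. Rows with complete host cell loss (placeholder inhibition 0, cell loss 100) were removed.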
row,SMILES,intracellular M.tb growth inhibition [%]
1,COC[C@H]1OC(=O)c2coc3c2[C@@]1(C)C1=C(C3=O)[C@@H]2CCC(=O)[C@@]2(C)C[C@H]1OC(C)=O [Wortmannin],-159 ± 64
2,Cn1cc(C2=C(c3cn(C4CCN(Cc5ccccn5)CC4)c4ccccc34)C(=O)NC2=O)c2ccccc21 [Enzastaurin],-5.94 ± 8.4
3,CC(=O)c1c(O)c(C)c(O)c(Cc2c(O)c3c(c(C(=O)/C=C/c4ccccc4)c2O)OC(C)(C)C=C3)c1O [Rottlerin],-0.827 ± 1.2
4,O=C1NC(=O)c2c1c1c3ccccc3[nH]c1c1[nH]c3ccccc3c21 [Arcyriaflavin A],-61.8 ± 87
5,COc1ccc2c(c1)/C(=C/c1cnc[nH]1)C(=O)N2,-99.5 ± 38
6,Cc1ccccc1-n1c(Cn2cnc3c(N)ncnc32)nc2cccc(C)c2c1=O,-13.6 ± 20
7,N#C/C(=C\c1ccc(O)c(O)c1)C(N)=S,-46 ± 15
8,NC(=S)N/N=C/c1coc2ccccc2c1=O.[Cl][Cu][Cl],4.45 ± 6.8
9,C/C(O)=C(\C#N)C(=O)Nc1cc(Br)ccc1Br,-33.5 ± 11
